# PubChem BioAssay AID686978 (National Center for Advancing Translational Sciences (NCATS), 2013)
# About 64,000 (15%) of roughly 420,000 compounds were called active. Not shown: some 27% with an inconclusive outcome. The list is a sample of the results. Values without a mark were called inactive. Calls follow the shape of the dose curve; as a rule, active = well fitted inhibition curve with a large enough effect; inconclusive = small, poorly fitted or top-dose-only effect; inactive = flat fitted curve, though single readings scatter. Peptide text beside a SMILES is read from it.
# Experiment: qHTS for Inhibitors of human tyrosyl-DNA phosphodiesterase 1 (TDP1): qHTS in cells in absence of CPT; also: nearly all actives have a fitted effect of over 55% in size
# Details: DT40 Tdp1-/- hTDP1 cells, no CPT, ATP luminescence, 48 h; activity change, negative = growth inhibition: at 46.2 µM (top of the series)
# How it was run: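 Growth kinetics read by CellTiter-Glo luminescence after ≥48 hr at 37 °C. Cells: DT40 Tdp1-/- stably carrying human TDP1, 400 per well, compound exposure in the absence of CPT (DMSO vehicle).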
# % is scaled to controls: 0 for no effect and ±100 for the full control effect; potency is read from the fitted curve at half-maximal effect.
SMILES,"activity change, negative = growth inhibition",Potency
Cc1ccc(NC(=O)CSc2nc3c(c(=O)[nH]2)CN(Cc2ccc4c(c2)OCO4)CC3)cc1C,-27.3%,–
Cc1ccc(S(=O)(=O)NCC(=O)N2CCN(c3ccccn3)CC2)cc1,1.99%,–
CSCCC(NS(=O)(=O)c1ccc(C)cc1)C(=O)N1CCCC1 (centres undefined),-3.98%,–
COc1ccc(OC)c(S(=O)(=O)N2CCCC(C(=O)NCCc3ccccc3)C2)c1 (centres undefined),-23.5%,–
CN(C(=O)c1cccc(NC(=O)C2CCN(C(=O)OC(C)(C)C)CC2)c1)C1CCC1,-24.9%,–
Cc1nn(C(C)C(=O)N2CCOCC2)c(=O)c2nn(-c3ccccc3)c(C)c12 (centres undefined),10.9%,–
C=C(C)C1CC=C(CO)CC1 (centres undefined),5.86%,–
O=C(Cn1cnc2ccccc21)N/N=C/c1ccco1,15%,–
Fc1cccc(/C=N\N=C/c2cccc(F)c2)c1,–,inactive
"CC[C@H](C)CCCCC(=O)N[C@@H](CCN)C(=O)N[C@H](C(=O)N[C@@H](CCN)C(=O)N[C@H]1CCNC(=O)[C@@H]([C@H](C)O)NC(=O)[C@H](CCN)NC(=O)[C@H](CCN)NC(=O)[C@H](CC(C)C)NC(=O)[C@@H](CC(C)C)NC(=O)[C@H](CCN)NC1=O)[C@@H](C)O (HELM PEPTIDE1{[CC[C@H](C)CCCCC(=O)[*:2]].[Dab].T.[Dab].[Dab].[Dab].[dL].L.[Dab].[Dab].[dT]}$PEPTIDE1,PEPTIDE1,5:R3-11:R2$$$V2.0)",-14% [at 21.1 µM],–
COc1cc2c(cc1OC)C(c1ccc(C)o1)CC(=O)N2 (centres undefined),-4.53%,–
O=C(NNC(=S)Nc1ccc(F)cc1)[C@H]1C[C@@H]1c1ccccc1,-21.6%,–
O=C(Cc1c[nH]c2ccccc12)N/N=C/c1cccc(F)c1,–,3.66 µM (active)
CCc1ccc(C(=O)OCC(=O)Nc2cccc(S(=O)(=O)NC3=NCCCCC3)c2)cc1,-16.1%,–
CCCSc1ncccc1C(=O)O,-17.2%,–
COC(=O)c1cccc(C(=O)N2CCC(CCC(=O)NCc3ccc(F)cc3)CC2)c1,-6.05%,–
O=C(COC(=O)c1cc2c(s1)CCCC2)NCc1ccccc1Cl,-5.8%,–
CN1CCN(C(=O)c2ccccc2NC(=O)COc2ccccc2Cl)CC1,-5.01%,–
COc1ccc(CNC(=O)CN(Cc2ccc(Cl)cc2)S(C)(=O)=O)cc1,-2.62%,–
COc1cccc(C(=O)Nc2ccc3nc4n(c(=O)c3c2)CCCCC4)c1,–,20.6 µM (active)
CCNC(=O)C1(C)CCN(C(=O)c2ccccc2)C1 (centres undefined),-2.76%,–
COC(=O)c1scc(S(=O)(=O)C(C)(C)C)c1-n1cccc1,-14.6%,–
O=S(=O)(c1ccc(Br)cc1)c1nc(-c2ccccc2)oc1NCc1cccnc1,-18.3%,–
O=C(Nc1ccc(S(=O)(=O)N2CCOCC2)cc1)C1CCN(S(=O)(=O)c2ccc(Cl)cc2)CC1,–,10.3 µM (active)
CCc1ccc(NC(=O)CSc2nnc(-c3cnccn3)n2Cc2ccco2)cc1,-21.8%,–

SMILES,"activity change, negative = growth inhibition",Potency
Cc1nn(Cc2ccc(F)cc2)c(C)c1NC(=O)c1cccnc1Cl,0.0616%,–
COc1ccccc1CSc1nc2ccccc2[nH]1,-18.3%,–
COc1ccc(-c2cc(NC(C)=O)c3ncc(-c4cc(OC)c(OC)c(OC)c4)n3c2)cn1,–,2.91 µM (active)
COc1ccc(S(=O)(=O)NC(C)C(=O)NCc2ccncc2)cc1Cl (centres undefined),-28.8%,–
CCOC(=O)c1cccc(NC(=O)c2cc(CN3CCCC3)on2)c1,0.305%,–
O=C(Nc1cccc(Cc2ccccc2)c1)Nc1ccc2nc([C@@H]3O[C@H](CO)[C@@H](O)[C@H](O)[C@H]3O)[nH]c2c1,-1.67%,–
Cc1ccc(C(=O)NCC(=O)NC2CC2)cc1,4.14%,–
CC(C)c1ccc(Nc2nnc(SCC(=O)c3nnc(-c4ccccc4)o3)s2)cc1,–,11.6 µM (active)
O=C(Nc1ccccc1)Nc1ccccc1C(=O)NCc1ccco1,-17.1%,–
CC(=O)Nc1cccc(NC(=O)CSc2nccn2Cc2ccc(F)cc2)c1,10.9%,–
COc1cccc(-c2nn(-c3ccccc3)cc2/C=C(\C#N)C(=O)NCCCn2ccnc2)c1,–,20.6 µM (active)
Cc1cccc(NC(=O)C2CCCN(C(=O)NCc3ccccc3)C2)c1C (centres undefined),-9.86%,–
CCOc1n[nH]c(-c2ccccc2)n1,15.3%,–
CCN(CCCNC(=O)C1CCN(S(=O)(=O)c2cnc[nH]2)CC1)c1ccccc1,-18.9%,–
O=C(N[C@H]1C/C=C\C(c2cccc(F)c2)N(Cc2ccccc2)C(=O)C1)OCC1c2ccccc2-c2ccccc21 (some centres undefined),–,20.6 µM (active)
CC(=O)Nc1ccc(NC(=O)CSc2nnc(COc3ccccc3C)n2CC2CCCO2)cc1 (centres undefined),-6.91%,–
O=C(NNc1ccccn1)c1ccc(Cl)nc1,-0.0188%,–
NC(=O)c1ccc(Nc2ccc3nonc3c2[N+](=O)[O-])cc1,-0.787%,–
O=[N+]([O-])c1cc(S(=O)(=O)Nc2cccc(Cl)c2)ccc1N=Nc1c(O)[nH]c2ccccc12,–,25.9 µM (active)
COC(=O)COc1ccc2c(=O)c(Oc3ccccc3Br)coc2c1,-6.82%,–
C=CCN1CCN(c2ccncc2S(=O)(=O)N2CCN(C)CC2)CC1,-9.36%,–
CC(NC(=O)Nc1ccccc1)c1ccccc1 (centres undefined),-10%,–
CN(Cc1ccccc1)c1ncnc2onc(-c3ccc(F)cc3)c12,–,18.4 µM (active)
COc1ccc(OC)c(-n2nnc3c(sc4nc(C)c(Br)c(C)c43)c2=O)c1,1%,–
